# A selection: hits, their analogues and other compounds. The true share with any hit is near 17%.
# TDP1 cell noCPT: qHTS for Inhibitors of human tyrosyl-DNA phosphodiesterase 1 (TDP1): qHTS in cells in absence of CPT; DT40 Tdp1-/- hTDP1 cells, no CPT, ATP luminescence, 48 h; Potency, µM (top dose mostly 46.2 µM), for inactives: top-dose activity change, negative = growth inhibition, usual class: inhibitors; AID 686978, 2013; 15% of 420,000 active; further: on the % scale 0 is the no-effect control and ±100 the full control effect; nearly all actives have a fitted effect of over 55% in size
#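 Luminescent ATP content (CellTiter-Glo) served as the growth readout. Knockout chicken DT40 cells expressing human TDP1 were exposed to compounds without camptothecin for a minimum 48 hr at 37 °C.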
# ClpP mod: qHTS Assay for Activators of ClpP; ATP-dependent Clp protease proteolytic subunit (Bacillus subtilis (strain 168)), P80244; purified B. subtilis ClpP, FRET peptide cleavage, 20 min; Potency, µM (doses to about 57.5 µM), inactives show at the highest dose activity change, negative = active; 1.9% of 340,000 active; AID 651965, 2013; active means well fitted falling curve with a large enough effect; inconclusive means small, poorly fitted or top-dose-only effect; inactive means no such curve, though single readings can be large or run the other way; further: the source files actives as falling curves though it sought activators and does not explain the sign; nearly all actives have a fitted effect of over 65% in size
#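 FRET quenching reversal measured ClpP activation: 10 microg/mL B. subtilis ClpP at pH 8 with the FRET-FV decapeptide, read at 430 nm after 320 nm excitation. The 20-min minus 0-min signal was scaled between DMSO/no-enzyme wells and ADEP (5.8 microM final).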
# DT40 TDP1 CPT: qHTS for Inhibitors of human tyrosyl-DNA phosphodiesterase 1 (TDP1): qHTS in cells in presence of CPT; chicken DT40 Tdp1-/-;hTDP1 cells + 20 nM CPT, ATP luminescence, 48 h; Potency, µM (highest dose often 46.2 µM), without a hit: at the top dose activity change, negative = growth inhibition, actives largely listed as inhibitors; 12% of 420,000 active; further: on the % scale 0 is the no-effect control and ±100 the full control effect; nearly all actives have a fitted effect of over 55% in size
#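 Cell growth measured by CellTiter-Glo luminescence after a minimum 48 h, 37 C compound exposure with 20 nM CPT in Tdp1-knockout DT40 cells stably expressing hTDP1, seeded 400/well; qHTS titration format.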
# TDP1 block: qHTS Assay for Inhibitors of Tyrosyl-DNA Phosphodiesterase (TDP1). 0.28% of 350,000 active. recombinant TDP1, AlphaScreen DNA substrate cleavage. Potency, µM (titrated, usually from 130 µM), for the others: top-dose activity change, negative = inhibition, usual class: inhibitors. AID 485290, 2010. Tyrosyl-DNA phosphodiesterase 1 (Homo sapiens), Q9NUW8; further: on the % scale 0 is the no-effect control and ±100 the full control effect; nearly all actives have a fitted effect of over 40% in size
# Target sequence (Q9NUW8 whole entry, looked up): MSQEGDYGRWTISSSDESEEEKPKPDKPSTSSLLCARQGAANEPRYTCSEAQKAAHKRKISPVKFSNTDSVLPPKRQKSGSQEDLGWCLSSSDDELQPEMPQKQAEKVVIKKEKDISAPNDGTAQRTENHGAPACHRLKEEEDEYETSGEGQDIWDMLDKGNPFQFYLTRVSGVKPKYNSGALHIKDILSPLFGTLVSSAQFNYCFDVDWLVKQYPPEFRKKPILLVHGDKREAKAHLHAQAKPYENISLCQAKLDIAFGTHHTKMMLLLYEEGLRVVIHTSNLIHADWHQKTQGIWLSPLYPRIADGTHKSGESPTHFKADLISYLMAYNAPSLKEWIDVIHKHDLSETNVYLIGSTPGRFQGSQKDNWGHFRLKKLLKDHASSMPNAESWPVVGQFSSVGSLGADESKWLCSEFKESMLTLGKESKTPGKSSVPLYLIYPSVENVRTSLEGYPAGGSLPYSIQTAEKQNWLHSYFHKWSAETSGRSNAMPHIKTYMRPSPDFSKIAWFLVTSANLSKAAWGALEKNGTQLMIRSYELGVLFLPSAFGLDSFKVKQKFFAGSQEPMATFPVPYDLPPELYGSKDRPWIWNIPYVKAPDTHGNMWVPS
#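 E. coli-derived human Tdp1, 1 nM final. Cpd preinc 15 min RT; substrate 15 nM final, 5 min RT; AS bead mix 10 ug/ml final, 10 min RT. Signal loss = tyrosine-FITC cleavage. No-enzyme wells = max signal.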
# An asterisk follows results filed as active; u = inconclusive; x = not tested or not shown; [ ] = dose if it differs, or a comment. Unless noted, the call rests on the fitted dose curve; in most records, active means well fitted curve in the direction sought with a large enough effect; inconclusive means small, poorly fitted or top-dose-only effect, or another doubt; inactive means no such curve, though single readings can be large; an effect the other way counts as inactive or inconclusive. Potency means the concentration at half of the fitted maximal effect.
SMILES,TDP1 cell noCPT,ClpP mod,DT40 TDP1 CPT,TDP1 block
O=C1c2ccccc2C(=O)c2c(Nc3ccc(CCO)cc3)ccc(O)c21,16.4µM*,0.9%,u,14.3%
Cc1cccc(CNc2ccnc(-c3ccccc3C(F)(F)F)n2)c1,u,x,18.4µM*,x
CCc1cc(C(=O)N2CCCC(Nc3ccc(F)c(F)c3)C2)n(C)n1 (stereo unspecified),-25.4%,0.4%,-4.2%,1.9%
NC(CCc1ccccc1)c1csc(Nc2ccccn2)n1 (stereo unspecified),u,-5.2%,u,x
COc1cc(/C=C/C(=O)OCC(=O)Nc2cc(S(=O)(=O)N3CCCCC3)ccc2C)ccc1O,u,0.0%,u,2.6%
Cc1ccc(S(=O)(=O)NCc2ccccn2)cc1C,-17.7%,-4.3%,2.2%,x
Cc1onc(-c2ccccc2)c1C(=O)Nc1cccc(S(=O)(=O)NC2=NCCC2)c1,20.7%,-2.3%,u,-0.5%[56.1 µM]
CCOC(=O)c1cc(-c2ccc(C)cc2)nc2nc(SC)[nH]c(=O)c12,-5.0%,14.1µM*,-1.5%,8.5%
O=C(NCc1cccs1)C1C(=O)Nc2ccccc2C(=O)N1Cc1ccccc1 (stereo unspecified),19.6%,-4.5%,14.6%,x
N=c1c(C(=O)NCC2CCCO2)cc2c(=O)n3ccccc3nc2n1Cc1ccccc1Cl (stereo unspecified),1.3µM*,x,1.46µM*,0.8%
Cc1ccccc1N(CC(=O)N/N=C/c1ccc(N(C)C)cc1)C(=O)c1ccccc1,u,35.5µM*,u,0.0%
CN(c1ccccc1C(=O)Nc1ccccc1C(=O)NCc1ccco1)S(C)(=O)=O,2.7%,-6.2%,0.7%,4.4%
CC1=Nn2c(nc(-c3ccccc3)c2-c2ccccc2)N(CC(N)=O)C(=O)C1,12.2%,-2.5%,12.2%,1.0%
COc1ccc2cc(CN(Cc3cccs3)Cc3nnnn3Cc3ccccc3)c(=O)[nH]c2c1,u,u,u,-2.6%
COc1cccc(-c2nc3c(c(SCC(=O)Nc4cccc(C)c4C)n2)Cc2c(CO)cnc(C)c2O3)c1,-6.7%,62.5%,-19.3%,2.6%
CCn1nc(C)c(CN2CCCC(CNS(=O)(=O)c3ccc(OC)cc3)C2)c1C (stereo unspecified),u,0.6%,20.6µM*,6.2%
O=C(N/N=C/c1cc([N+](=O)[O-])ccc1Cl)c1cc(-c2ccccc2)nc2ccccc12,u,-2.5%,u,x
Cc1ccc(CNC(=O)C2(C)CCN2C(=O)Cc2ccc(-c3ccccc3)cc2)cc1 (stereo unspecified),23.1µM*,2.7%,u,x
CCCS(=O)(=O)NCCc1cc2c(C)ccc(C)c2[nH]c1=O,-9.1%,5.2%,3.8%,5.8%
COc1ccc(CN2C[C@H](Cc3ccccc3)[C@@H](CC(=O)Nc3ccccc3)C2=O)cc1,15.8µM*,0.9%,22.4µM*,x
COC(=O)c1ccccc1C(=O)c1c(C)cc(C)cc1C,u,-0.9%,u,x
CCOc1ccccc1NC(=O)CSc1ncnc2c1oc1ccccc12,u,0.5%,29.1µM*,-0.9%
COC(C[C@@H](O)[C@@H](C)[C@@H](O)COCc1ccccc1)OC,-2.6%,0.7%,30.5%,4.7%
O=C(Nc1nc(-c2ccc(S(=O)(=O)N3CCCC3)cc2)cs1)c1ccco1,18.4µM*,5.4%,23.1µM*,8.0%
Clc1ccc(NCc2ccsc2)cc1,x,x,x,3.3%
SMILES,TDP1 cell noCPT,ClpP mod,DT40 TDP1 CPT,TDP1 block
COC(=O)c1c(C)sc(-c2c(-c3ccc(OC)c(F)c3)[nH]c3c2c(=O)n(C)c(=O)n3C)c1O,6.1%,-0.4%,7.8%,-6.8%
CC(=O)Nc1ccc(OCc2cccc(-c3nc4ccccc4c(=O)n3Cc3ccco3)c2)cc1,x,x,x,-0.1%
O=C(O)CCCn1c(O)c(C=C2N=c3ccccc3=N2)sc1=S,u,-0.8%,u,x
COc1ccc(C(=O)/C=C/c2ccccc2F)c(OC(=O)c2ccc([N+](=O)[O-])cc2)c1,13µM*,-2.0%,23.1µM*,9.0%
CN(CC(=O)Nc1ccccc1Cl)CC(=O)Nc1sc2c(c1C(N)=O)CCC2,18.4µM*,x,25.9µM*,x
Cn1ncc(Cl)c1C(=O)NCc1cc(C(C)(C)C)n[nH]1,18.4µM*,-4.1%,u,2.4%
N#CC(C#N)=C(Nc1ccc(F)cc1)SCc1cccc(Br)c1,2.31µM*,-25.9%,2.91µM*,2.6%
Cc1nn(Cc2ccc(Cl)cc2)c(C)c1NC(=O)c1cc(-c2ccco2)on1,23.1µM*,-8.7%,13µM*,5.9%
C=C(C)COc1ccc2c(c1)CCC1C2CCC2(C)C(=O)C(=NO)CC12 (stereo unspecified),u,-0.1%,16.4µM*,x
COc1ccccc1C#Cc1cnc2c(c1)C(=O)N([C@H](C)CO)C[C@@H](C)[C@@H](CN(C)C(=O)c1ccc3c(c1)OCO3)O2,u,-16.1%,u,x
COC(=O)[C@@]1(Cc2ccc(F)cc2)[C@H]2c3cc(C(=O)N4CCCC4)n(CCO)c3C[C@H]2CN1C(=O)c1ccccc1,-21.7%,3.2%,u,3.9%
COc1ccc(N2CCN(C(=O)c3ccc(Oc4ccc(C(F)(F)F)cn4)cc3)CC2)cc1,23.1µM*,0.7%,u,5.9%
COc1ccc(-c2csc(NC(=O)c3cccc(N4C(=O)CCC4=O)c3)n2)cc1OC,20.6µM*,1.2%,4.11µM*,3.8%
Nc1nc(N)nc(-c2ccc(Cl)c(Cl)c2)n1,11.6µM*,-27.0%,20.6µM*,0.2%
O=C(c1nc(-c2ccc(Cl)cc2)n2c1CCCCC2)N1CCN(c2ccccc2)CC1,20.6µM*,1.3%,u,6.2%
CCOCCCNc1ncnc2c1nc1n2CCCC1,1.2%,-0.1%,-7.9%,x
CC1CCN(CC(O)COC2CC(C)CCC2C(C)C)CC1 (stereo unspecified),16.4µM*,1.1%,u,4.8%

# Bioassay records as filed in PubChem BioAssay.
